Values joined by “and” are separate entries in the source; they are usually repeats but may differ in a detail not shown here. Identical values can stand only once. The source holds several records for some structures; these can differ, active in one and inactive in another. Active and inactive are the calls of the source. The calls were made as follows: active = hit-call score of the fitted dose curve at least 0.9, where 1 is the maximum; inactive = score below 0.9.

As usually defined, the AC50 is the midpoint of the concentration-response curve, whichever way the signal moves.

Assay [1] is described as follows: BSK_BT_PBMCCytotoxicity: PBMC Cytotoxicity Assessment in the BioMAP Diversity Plus: BT Assay (AID 2284225).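 Also: PBMC viability measured by Alamar Blue dye reduction fluorescence.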 The settings on record: primary human B cells with PBMC. The procedure, abridged: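 75,000 cells/well; cpd 1 h → SEB + TSST-1 (20 ng/mL final each) → 90 h → Alamar Blue 6 h → fluor. 546/580 nm. DMSO = neg. control/baseline.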
Read-out in assay [2]: Secreted IgG (sIgG), gene 3500
Kind of assay: BSK_BT_sIgG: BioMAP Diversity Plus: BT Assay for Secreted IgG (sIgG) Biomarker Activity (AID 2284226). The settings on record: primary human B cells with PBMC. The procedure, abridged:
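B cells co-cultured with PBMC were dosed with chemical and secreted IgG quantified by ELISA at 24 h. Activity was fitted in the positive direction relative to DMSO as negative control and baseline.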

A short description of assay [3]: BSK_BT_Bcell_Proliferation: Viability Assessment in the BioMAP Diversity Plus: BT Assay for B cell Proliferation (AID 2284227). The settings on record: primary human B cells with PBMC. The procedure, abridged:
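SRB-based protein staining (0.1% SRB after 10% TCA fixation, 560 nm) quantifies proliferation in human B cells co-cultured with PBMC, 72 h post-dosing, with signal gain scored relative to DMSO negative control.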

Read-out in assay [4]: Interleukin 6 (IL6), IL6 (gene 3569)
Kind of assay: BSK_BT_xIL6: BioMAP Diversity Plus: BT Assay for Interleukin 6 (IL6) Biomarker Activity (AID 2284228). The conditions noted are these: primary human B cells with PBMC. The procedure, abridged:
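Chemical added to human B cell/PBMC co-culture → 24 h → supernatant IL-6 by Luminex xMAP → fit vs DMSO baseline, upward direction.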

Read-out in assay [5]: Interleukin 17A (IL17A), IL17A (gene 3605)
Put plainly: BSK_BT_xIL17A: BioMAP Diversity Plus: BT Assay for Interleukin 17A (IL17A) Biomarker Activity (AID 2284229). The conditions noted are these: primary human B cells with PBMC. The procedure, abridged: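 Chemicals were added to a human B cell and PBMC co-culture. After 24 h, secreted IL-17A was measured with Luminex xMAP. Curves were fitted in the positive direction, with DMSO wells as baseline.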

Read-out in assay [6]: Tumor necrosis factor (Homo sapiens) (UniProt P01375)
Put plainly: BSK_BT_xTNFa: BioMAP Diversity Plus: BT Assay for Tumor necrosis factor alpha (TNF-alpha) Biomarker Activity (AID 2284230). The conditions noted are these: primary human B cells with PBMC. The procedure, abridged: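 Compounds were added to a B cell plus PBMC co-culture, and after 24 h secreted TNF-alpha was quantified with Luminex xMAP technology, with responses fitted upward from the DMSO control.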

Read-out in assay [7]: Vascular cell adhesion molecule 1 (VCAM1), VCAM1 (gene 7412)
Kind of assay: BSK_MyoF_VCAM1: BioMAP Diversity Plus: MyoF Assay for Vascular cell adhesion molecule 1 (VCAM1) Biomarker Activity (AID 2284231). The conditions noted are these: primary human lung fibroblasts. In a few lines:
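Steps: fibroblasts from human lung exposed to compound; biomarker quantified by ELISA at 24 h; values analysed for upward change over the DMSO baseline.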

Read-out in assay [8]: Collagen I, COL1A1 (gene 1277)
Kind of assay: BSK_MyoF_CollagenI: BioMAP Diversity Plus: MyoF Assay for Collagen I Biomarker Activity (AID 2284238). The conditions noted are these: primary human lung fibroblasts. The procedure, abridged: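 Multiplexed primary human lung fibroblast system; Collagen I measured by ELISA at 24 h post-dose. Increases are referenced to DMSO.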

Read-out in assay [9]: Collagen III, COL3A1 (gene 1281)
Put plainly: BSK_MyoF_CollagenIII: BioMAP Diversity Plus: MyoF Assay for Collagen III Biomarker Activity (AID 2284239). The conditions noted are these: primary human lung fibroblasts. In a few lines:
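Compounds are added to primary human lung fibroblasts and left for 24 hours. Collagen III is then quantified by ELISA. Analysis takes DMSO as baseline and fits increases in signal.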

Sequence of Tumor necrosis factor (Homo sapiens) (P01375 whole entry, looked up): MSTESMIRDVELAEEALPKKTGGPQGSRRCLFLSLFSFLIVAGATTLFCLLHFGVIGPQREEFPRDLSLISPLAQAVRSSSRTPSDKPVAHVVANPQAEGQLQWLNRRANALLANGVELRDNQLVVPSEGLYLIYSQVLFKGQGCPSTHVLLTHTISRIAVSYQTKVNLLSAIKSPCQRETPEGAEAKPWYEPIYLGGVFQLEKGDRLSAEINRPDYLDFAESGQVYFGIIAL

Consider `Cc1cc(C)c(O)c(C(C)(C)C)c1`, for which the result in [1], in assay [2], in assay [3], in assay [4], in assay [5] and in [6] was inactive. Moreover, the results for the concentration at half-maximal activity (AC50) in assay [7], in assay [8] and in assay [9] were 34.2 µM (active), 30.6 µM (active) and 30.5 µM (active), respectively.
Consider `OCC(F)(F)C(F)(F)C(F)(F)CO`, for which the outcome in assay [1], in [2], in assay [3], in assay [4], in [5] and in assay [6] was inactive. The outcome in assay [7], in [8] and in assay [9] was inactive.
As to `C=C(C)C(=O)OCC(F)(F)C(F)(F)C(F)(F)C(F)F`, the outcome in assay [1], in assay [2], in assay [3], in [4], in assay [5] and in [6] was inactive. In addition, the result in assay [7], in assay [8] and in assay [9] was inactive.
With `O=C=NCc1cccc(CN=C=O)c1`, the result in assay [1], in assay [2], in assay [3], in [4], in assay [5] and in assay [6] was inactive. Besides, the outcome in assay [7], in assay [8] and in assay [9] was inactive.
As for `O=C(c1ccccc1)c1ccc(O)cc1O`, the outcome in assay [1], in assay [2], in [3], in assay [4], in assay [5] and in assay [6] was inactive. In addition, the outcome in assay [7], in assay [8] and in assay [9] was inactive.
For `CCN(CC)c1ccc2c(c1)Oc1cc(N(CC)CC)ccc1C21OC(=O)c2ccccc21`, the AC50 in [1] was 6.15 µM (active); in [2], 6.43 µM (active); in assay [3], 6.1 µM (active); in assay [4] it was 10 µM (active). Besides, the result in assay [5], in assay [6], in assay [7], in assay [8] and in assay [9] was inactive.
`C[Si](Cl)(Cl)CCC(F)(F)C(F)(F)C(F)(F)C(F)(F)C(F)(F)C(F)(F)F`: the result in assay [1], in assay [2], in assay [3], in [4], in assay [5] and in [6] was inactive. In addition, the outcome in assay [7], in assay [8] and in assay [9] was inactive. Besides, in assay [6], the AC50 was 3.33 µM (active).
As for `O=S(=O)(Cl)C(F)(F)C(F)(F)C(F)(F)C(F)(F)C(F)(F)C(F)(F)C(F)(F)C(F)(F)F`, the AC50 in assay [1] was 8.8 µM (active) and 16.2 µM (active); in [6], 15.9 µM (active); in assay [9], 30 µM (active) and 41.1 µM (active). Besides, the outcome in [2], in assay [3], in assay [4], in assay [5], in assay [6] and in assay [7] was inactive. Also, in assay [8], the result was inactive.
On to `O=C1c2c(O)ccc(Nc3ccc(CCO)cc3)c2C(=O)c2c([N+](=O)[O-])ccc(O)c21`, for which the half-maximal activity concentration (AC50) is 20 µM (active) in [1]; 29.9 µM (active) in assay [2]; 15.5 µM (active) in [3]; 20 µM (active) in assay [7]; 28.9 µM (active) in assay [8]; 30.2 µM (active) in [9]. Moreover, the outcome in assay [4], in assay [5] and in [6] was inactive.
As for `O=C(O)C(F)(F)OC(F)(F)C(F)(F)OC(F)(F)C(F)(F)OC(F)(F)F`, the half-maximal activity concentration (AC50) in assay [1] was 14.8 µM (active). In addition, the result in assay [1], in assay [2], in assay [3], in assay [4], in [5] and in assay [6] was inactive. In addition, the outcome in assay [7], in [8] and in [9] was inactive.
With `O=S(=O)(O)CCC(F)(F)C(F)(F)C(F)(F)C(F)(F)F`, the result in [1], in assay [2], in assay [3], in [4], in assay [5] and in assay [6] was inactive. Besides, the outcome in assay [7], in [8] and in assay [9] was inactive.
With `CCOC(=O)CC(=O)C(F)(F)C(F)(F)F`, the outcome in assay [1], in assay [2], in assay [3], in [4], in assay [5] and in assay [6] was inactive. Besides, the outcome in assay [7], in [8] and in assay [9] was inactive.
On to `OCC(O)CC(F)(F)C(F)(F)C(F)(F)C(F)(F)F` (stereo not drawn), for which the outcome in [1], in assay [2], in assay [3], in [4], in [5] and in assay [6] was inactive. For the same molecule, the result in [7], in [8] and in assay [9] was inactive. The half-maximal activity concentration (AC50) in assay [6] was 0.153 µM (active).
With `C=CC(=O)OCCC(F)(F)C(F)(F)C(F)(F)C(F)(F)F`, the concentration at half-maximal activity (AC50) in [1] is 37.8 µM (active) and 25.8 µM (active); in assay [2] it was 36.7 µM (active) and 44.9 µM (active); in assay [3] it was 45.3 µM (active) and 46.6 µM (active); in [4] it was 39.6 µM (active) and 35.5 µM (active); in assay [5], 33.5 µM (active) and 10.7 µM (active); in assay [6], 38.4 µM (active) and 30 µM (active). For the same molecule, the AC50 in [7] is 21 µM (active). The result in assay [7], in assay [8] and in assay [9] was inactive.
Turning to `CCN(CC)c1ccc(C=O)c(O)c1`, the result in assay [1], in [3], in assay [4], in [5], in assay [6] and in assay [7] was inactive. In addition, the outcome in [8] and in assay [9] was inactive. For the same molecule, the AC50 in [2] is 20 µM (active).
In the case of `CC(C)(C)c1cc(CCC(=O)NCCCCCCNC(=O)CCc2cc(C(C)(C)C)c(O)c(C(C)(C)C)c2)cc(C(C)(C)C)c1O`, the result in [1], in assay [3], in [4], in assay [5], in [6] and in [7] was inactive. For the same molecule, the result in assay [8] and in assay [9] was inactive. Further, the AC50 in [2] is 1.98 µM (active).
For `Nc1cc([N+](=O)[O-])cc(Cl)c1O`, the outcome in assay [1], in [2], in [3], in [4], in [5] and in [6] was inactive. The result in assay [7], in assay [8] and in assay [9] was inactive.

For the origin of these results see PubChem BioAssay (EPA / NIEHS).
